Compound activity deposited in PubChem BioAssay by National Center for Advancing Translational Sciences (NCATS).
JMJD2A Tudor – qHTS Assay for Inhibitors of JMJD2A-Tudor Domain. AID 504339, 2011. 390,000 tested, 4.4% active. Potency, µM (series often up to 114 µM), for the others: top-dose activity change, negative = inhibition, usual class: inhibitors. AlphaScreen JMJD2A-Tudor / H3K4me3 peptide binding. Lysine-specific demethylase 4A (Homo sapiens), O75164; further: on the % scale 0 is the no-effect control and ±100 the full control effect; nearly all actives have a fitted effect of over 50% in size
HP1b binding inh – HTS for Inhibitors of HP1-beta Chromodomain Interactions with Methylated Histone Tails. Chromobox protein homolog 1 (Homo sapiens), P83916. 390,000 tested, 0.56% active. Potency, µM (doses to about 114 µM), without a hit: at the highest dose activity change, negative = inhibition, usual class: inhibitors. AID 540317, 2011. AlphaScreen HP1-beta / biotin-H3K9me3 peptide binding; further: nearly all actives have a fitted effect of over 70% in size
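AlphaScreen: HP1-beta (50 nM) preformed 30 min with biotin-H3(1-18)K9me3 peptide (50 nM) in PBS pH 7.4, 0.01% Tween-20. Compound added for 30 min at RT, then streptavidin donor/nickel chelate acceptor beads (10 ug/mL) for 30 min.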
G9a inh – qHTS Assay for Inhibitors of Histone Lysine Methyltransferase G9a; Histone-lysine N-methyltransferase EHMT2 (Homo sapiens), Q96KQ7; G9a H3K9 monomethylation, AlphaScreen, 2 h; Potency, µM (series often up to 102 µM), for inactives: at the top dose activity, negative = inhibition, most hits filed as inhibitors; 350,000 tested, 8.8% active; further: on the % scale 0 is the no-effect control and ±100 the full control effect; nearly all actives have a fitted effect of over 75% in size
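G9a (20 nM) was preincubated 15 min with compound, then reacted 2 h at room temperature with 500 nM biotin-H3K9 peptide and 20 µM SAM. Monomethyl-H3K9 detected by AlphaScreen using anti-H3K9me1 antibody.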
PLK1 PBD inh – qHTS for Inhibitors of PLK1-PDB (polo-like kinase 1 - polo-box domain): Primary Screen; Serine/threonine-protein kinase PLK1 (Homo sapiens), P53350; Potency, µM, inactives show max response, negative = inhibition, actives largely listed as inhibitors; Plk1 PBD binding of FITC phosphopeptide, fluorescence polarization; 360,000 tested, 2.8% active; further: series mostly up to about 57 µM; on the % scale 0 is the no-effect control and ±100 the full control effect; nearly all actives have a fitted effect of over 65% in size
BAZ2B inh – qHTS Assay for Inhibitors of BAZ2B | Bromodomain adjacent to zinc finger domain protein 2B (Homo sapiens), Q9UIF8 | AlphaScreen BAZ2B-H3K14Ac peptide displacement | Potency, µM (titrated, usually from 114 µM), without a hit: top-dose activity change, negative = inhibition, most hits filed as inhibitors | 360,000 tested, 4.4% active; further: on the % scale 0 is the no-effect control and ±100 the full control effect; nearly all actives have a fitted effect of over 60% in size
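AlphaScreen displacement: compounds (up to 110uM) incubated 30 min at room temperature with a preformed 50 nM BAZ2B/50 nM biotinylated H3K14Ac peptide complex in PBS pH 7.4 with Tween-20. Donor and acceptor beads at 10 ug/mL final added, 20 min light-protected before reading.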
12-LOX inh – Primary qHTS assay for inhibitors of human arachidonate 12S-lipoxygenase (ALOX12): Round 2 | Polyunsaturated fatty acid lipoxygenase ALOX12 (Homo sapiens), P18054 | purified 12hLO, xylenol orange hydroperoxide absorbance | Potency, µM (top dose mostly 108 µM), for the others: at the highest dose activity change, negative = inhibition, actives largely listed as inhibitors | 580,000 tested, 1.1% active | AID 1671190, 2021; further: on the % scale 0 is the no-effect control and ±100 the full control effect
Target sequence (P18054 whole entry, looked up): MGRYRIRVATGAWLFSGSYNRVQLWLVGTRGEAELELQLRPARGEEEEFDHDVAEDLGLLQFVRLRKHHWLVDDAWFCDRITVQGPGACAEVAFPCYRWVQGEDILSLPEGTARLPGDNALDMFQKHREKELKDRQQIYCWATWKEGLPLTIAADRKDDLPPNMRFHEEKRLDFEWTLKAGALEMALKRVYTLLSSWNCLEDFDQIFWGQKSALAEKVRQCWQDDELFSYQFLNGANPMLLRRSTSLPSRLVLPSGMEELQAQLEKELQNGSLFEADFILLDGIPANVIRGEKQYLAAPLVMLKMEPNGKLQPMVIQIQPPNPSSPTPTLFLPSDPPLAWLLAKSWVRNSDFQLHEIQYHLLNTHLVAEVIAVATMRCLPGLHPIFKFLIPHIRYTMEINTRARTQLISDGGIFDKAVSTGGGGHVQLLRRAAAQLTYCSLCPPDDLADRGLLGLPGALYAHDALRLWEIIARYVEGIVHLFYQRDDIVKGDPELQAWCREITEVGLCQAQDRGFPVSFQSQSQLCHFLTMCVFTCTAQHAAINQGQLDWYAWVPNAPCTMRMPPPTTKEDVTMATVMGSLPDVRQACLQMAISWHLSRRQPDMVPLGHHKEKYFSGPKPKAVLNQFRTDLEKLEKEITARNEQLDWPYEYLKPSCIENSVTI
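Hydroperoxide product was detected by ferrous iron/xylenol orange as the 573 to 405 nm absorbance ratio. Arachidonic acid at 40 uM (final) was turned over for 30 min at room temperature by 150 nM human 12hLO, pH 7.0 Hepes buffer, after 15 min compound preincubation.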
An asterisk follows results filed as active; ? = inconclusive; / = no result given; [ ] = remark or other dose. Rows were chosen to be rich in hits. Some 9% of all compounds tested hit in one or more screens of this group. The call rests on the fitted dose curve; in most records, active means well fitted curve in the direction sought with a large enough effect; inconclusive means small, poorly fitted or top-dose-only effect, or another doubt; inactive means no such curve, though single readings can be large; an effect the other way counts as inactive or inconclusive. Potency means the concentration at half of the fitted maximal effect.

SMILES | JMJD2A Tudor | HP1b binding inh | G9a inh | PLK1 PBD inh | BAZ2B inh | 12-LOX inh
O=[N+]([O-])c1ccc(CN2CCC(Cc3ccccc3)CC2)cc1 | 28.2µM* | ? | ? | -4.2% | 50.1µM* | ?
Oc1ccccc1CN1CCC(C(O)(c2ccccc2)c2ccccc2)CC1 | ? | ? | 8.91µM* | -5.0% | -37.6% | -27.4%
O=C(N/N=C/c1cc(Br)ccc1O)c1ccncc1 | 28.2µM* | 35.2% | 58.9%[12.7 µM] | 11.8% | 20µM* | 1.2%
Cc1ccc(NC(=O)CCN2CCN(CCO)CC2)cc1Br | -12.0% | 54.0% | ? | -21.1% | -11.9% | ?
CC(Oc1ccc(Br)cc1)C(=O)Nc1nc(-c2ccccn2)cs1 (stereo not given) | 79.4µM* | -15.8% | 20µM* | 0.0% | 56.2µM* | ?
COc1ccc(-c2ccc(NCCC3=CCCCC3)nn2)cc1OC | -17.3% | 25.8% | 12.4%[59 µM] | -6.1% | 15.1% | -9.4%
CCC(CC)C(=O)Nc1nnc(-c2cccs2)s1 | -12.2% | -12.8% | 15.8µM* | 29.9µM* | 5.3% | -8.8%[57.4 µM]
CCOc1ccc(N(CC(=O)NCCc2ccc(Cl)cc2)S(=O)(=O)c2c(C)[nH]c(=O)[nH]c2=O)cc1 | 2.8% | 32.1% | -8.0% | 5.3% | 4.4% | 6.4%
COc1ccc(NC(=O)CN(C)C(=O)c2ccc(-c3cccc(C(F)(F)F)c3)o2)cc1 | -14.7% | 7.7% | 20.6% | -7.8% | -21.3% | -22.9%
O=C(O)CCCc1c(-[n+]2ccccc2)[nH]c2ccccc12 | -6.1% | 34.5% | -29.5% | 2.7% | -18.8% | -10.4%
Nc1ncnc2c1ncn2[C@@H]1O[C@H](C(=O)NCCCN2CCCC2=O)[C@@H](O)[C@H]1O | / | / | / | -15.9% | / | -8.2%
Cc1ccsc1C(=O)OCc1cc(=O)n2ccsc2n1 | -26.2% | 21.8% | ? | 1.0% | -37.8% | 14.8%
COc1ccccc1CNC(=O)CSc1ccc(-c2ccccn2)nn1 | 31.6µM* | 23.2% | 7.7% | -6.2% | 8.91µM* | 8.5%
COc1ccc([N+](=O)[O-])cc1/C=N/Nc1nn[nH]n1 | -5.6% | 16.2% | 44.7µM* | -6.6% | ? | -8.1%
COc1ccc2ccccc2c1C1CC(=O)N2CN(C)CSC2=C1C#N (stereo not given) | 28.2µM* | ? | 1.58µM* | 7.52µM* | ? | ?
O=C(COC(=O)c1ccccc1Nc1ccccc1)NCc1ccccc1 | 0.7% | 46.3% | 50.1µM* | -7.8% | 3.3% | 7.6%
CCOc1ncccc1C(=O)N1CCN(S(=O)(=O)c2ccc3ccccc3c2)CC1 | -1.7% | 9.8% | 4.9% | -1.7% | -24.3% | 9.9%
COc1ccc(/C=C2\N=C(c3ccccc3)N(c3ccc(C(=O)O)cc3)C2=O)cc1OC | -21.0% | 7.6% | -40.9% | -10.1% | 2.5% | -17.2%
O=C(CNCCC1=CCCCC1)Nc1ccccc1N1CCCCC1 | 5.62µM* | ? | 1.78µM* | -8.6% | 50.1µM* | ?
O=C(CC(c1cccs1)S(=O)(=O)c1ccccc1)c1ccc(F)cc1 (stereo not given) | 9.3% | 29.6% | 8.91µM* | 3.5% | -24.2% | -14.2%
CC(=O)Nc1cccc(/C(C)=N\NC(=O)c2ccc(Cn3nc([N+](=O)[O-])c(Cl)c3C)o2)c1 | 50.1µM* | -7.2% | -0.3%[2.33 µM] | 21.2µM* | -3.1% | -6.6%
Cc1ccc2c(CN3CCN(S(=O)(=O)c4ccc(Cl)cc4)CC3)cc(=O)oc2c1C | -14.2% | 20.6% | -24.0% | 2.5% | -11.8% | 0.9%
Cc1ccc(S(=O)(=O)N=Nc2c(O)[nH]c3ccccc23)cc1C | 35.5µM* | 47.1% | 4.47µM* | -12.5% | -35.0% | ?
NC(=O)c1nn(-c2ccc(Cl)cc2Cl)c(=O)cc1O | -13.7% | 20.0% | -6.4% | -7.4% | -8.6% | ?
N#Cc1c(-c2cccc(Br)c2)cc(-c2ccco2)[nH]c1=O | ? | -3.3% | 11.2µM* | 13.4µM* | 44.7µM* | 17.8µM*
CC(C)c1ccccc1OCCCN1CCCC1 | 31.6µM* | ? | 39.8µM* | 3.0% | ? | ?
